Assay [1] can be described thus: suppressors of polyQ aggregation in yeast, 75Q-TubU reporter (AID 1593). Particulars: Yeast 75Q polyglutamine aggregation reporter.
Assay [2] is described as follows: inhibitors of mitochondrial cytochrome c release, biochemical, purified mitochondria (AID 1603).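 Note: mouse liver mitochondria challenged with calcium chloride; signal normalized to the plate average as 100%.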 Particulars: stronger effect = lower value.
A short description of assay [3]: inhibitors of polyQ protein aggregation (AID 1604). Particulars: polyglutamine-induced protein aggregation inhibition assay; stronger effect = higher value; tested at 2.5 µM.
Assay [4] can be described thus: liver-stage malaria parasite growth inhibition, primary screen, cell-based, HepG2, luciferase luminescence, HepG2 viability (AID 624349; in the data active = parasite load remaining mostly below about 12%, no sharp cut-off; inactive = mostly above about 10%;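 note: 100% = mean of DMSO negative control wells on the same plate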). Particulars: P. berghei liver stage in HepG2, luciferase luminescence, concentration not given here; parasite load remaining: stronger effect = lower value; viability: measured here: HepG2 viability without parasites.
Assay [5] is described as follows: stimulators of nuclear beta-catenin in C2C12, primary screen, imaging, WNT3A-conditioned medium, mouse C2C12, NPC library (AID 1117326; in the data active = nuclear beta-catenin stimulation mostly above about 4.2%, no sharp cut-off; inactive = mostly below about 10%). To be noted: stronger effect = higher value.
The nature of assay [6]: stimulators of insulin release from INS-1E, primary screen, cell-based, 5 mM glucose, NPC library (AID 1117329;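 active = compound raises insulin release from rat beta cells at 5 mM glucose, no numeric limit stated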). To be noted: rat INS-1E insulin secretion, at 10 µM, stronger effect = higher value.
Assay [7] in a line: growth inhibition of GSK3B-pretreated HCT116 cells – cell-based, CellTiter-Glo, 0.2 to 20 µM (AID 1117336;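 active = compounds lowering colon cancer cell viability after pretreatment blocking the GSK3B kinase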). To be noted: HCT116 viability after GSK3B inhibitor, at 20 µM, stronger effect = higher value. A general note: ATP-based viability assays read luminescence as a measure of living cells.
The nature of assay [8]: inhibition of endothelial tube formation, primary screen, imaging, VEGF stimulated, CD31 staining, tube area, NPC library (AID 1117340;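 active = compound that reduces growth-factor-driven endothelial tube area in a mixed cell culture, no cutoff stated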). Particulars: VEGF-stimulated ADSC/ECFC co-culture, at 10 µM, stronger effect = higher value.
Assay [9] can be described thus: glucagon-like peptide 1 release enhancers, primary assay, NCI-H716 cell line, NPC library (AID 1117341;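 active = compound raises GLP1 secretion from the human gut endocrine cells, with no numeric limit stated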). Particulars: NCI-H716 cells, at 10 µM, stronger effect = higher value.
A short description of assay [10]: HCT116 colon cancer cell growth inhibition, primary screen, CellTiter-Glo luminescence, NPC library (AID 1117342;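 active = compounds that lower survival of HCT116 colon cancer cells in the luminescence readout, no numeric limit stated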). Particulars: at 20 µM (top of the series).
The nature of assay [11]: CellTiter-Glo luminescent readout of SW480 viability loss, NPC library primary (AID 1117343;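 active = compounds that lower viability of the colon cancer cells in the luminescence readout, with no numeric limit stated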). To be noted: CellTiter-Glo luminescence; at 20 µM (top of the series).
Assay [12] is described as follows: decreased DLD-1 cellular survival, CellTiter-Glo luminescent readout, NPC compound collection, primary HTS (AID 1117346;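 active = compounds that lower survival of DLD-1 colon cancer cells in the luminescence readout, no cutoff given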). Particulars: DLD-1 viability, CellTiter-Glo luminescence; at 20 µM (top of the series).
Assay [13] has as its target 6-phosphogluconate dehydrogenase, decarboxylating (Homo sapiens) (UniProt P52209). The experiment in a line: 6PGD enzyme inhibitors, primary screen, biochemical, human, recombinant enzyme, NADPH absorbance (AID 1159550;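 active = at least 20% inhibition of 6-phosphogluconate dehydrogenase activity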). To be noted: recombinant 6PGD, NADPH absorbance 341 nm; at 10 µM; stronger effect = higher value.
Assay [14] is described as follows: differential killing of epithelial or mesenchymal cells, primary screen, imaging, PC-3E GFP, TEM4-18 mCherry, co-culture (AID 1345086;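 active = compounds killing one labelled cell type while sparing the other, by normalised counts and ratio limits, not self-fluorescent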;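 for all read-outs here: cells exposed to compound for 72 h before imaging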;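 for red/green cell ratio (normalised): normalised mesenchymal count divided by normalised epithelial count so high means epithelial killing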). To be noted: imaging cell counts, at 1 µM; for red/green cell ratio (normalised): actives lie on both sides.
Assay [15] concerns Aerobactin synthetase IucA (Klebsiella pneumoniae hvKP1). In words: Biochemical IucA enzyme inhibition primary screen of the Spectrum library (AID 1346200; call rule not given here;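 note: 100% = wells without compound and 0% = wells lacking enzyme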). Particulars: malachite green pyrophosphate, A620, at 8 µM, stronger effect = lower value.
Assay [16] in a line: sensitizers of A549 cells to miR-34 induction, primary screen, imaging, A549 dox-inducible miR-34, nuclei and caspase counts (AID 1347080). To be noted: A549 miR-34 inducible, Hoechst nuclei count, 48 h.
The nature of assay [17]: survival rescue of mitochondrial mutant cells in low glucose, primary screen, MELAS cybrids, Rieske KO mouse fibroblasts, CellTiter-Glo (AID 1508586;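 active = mean z-score across replicates of 1.96 or higher in either the MELAS or the Rieske mutant cell line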;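 note: z relative to plate mean and SD of compound and empty wells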).
For assay [18], the target named is NAD(+) hydrolase SARM1 (Homo sapiens) (UniProt Q6SZW1). In words: SARM1 TIR NADase inhibitors, cell lysate, NAD-Glo luminescence (AID 1508614;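 active = compound whose remaining NAD level is above about 45 nM, limit read from the data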;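 note: higher remaining NAD means stronger inhibition of SARM1 NADase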). Particulars: SAM-TIR HEK293T lysate NADase, at 1 µM, stronger effect = higher value.
The target of assay [19] is Mitogen-activated protein kinase 7 (Homo sapiens) (UniProt Q13164). The experiment in a line: ERK5 transactivation activators in reporter cells, primary screen, cell-based, HTS (AID 1508626;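 active = luciferase signal above three times the same-plate solvent-only control wells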;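 note: luciferase driven by Gal4-ERK5 fusion binding five Gal4 sites before minimal TATA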). To be noted: HeLa Gal4-ERK5 transactivation, 18 h, at 5 µM, stronger effect = higher value.
Assay [20] can be described thus: viability rescue of complex I mutant cybrids, primary screen, cell-based, galactose medium, ATP luminescence (AID 1645843;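 active = z-score of at least 1.8 in each of two replicates, scored against plate mean and spread of sample wells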;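 note: positive z means more ATP and so rescue of galactose-driven cybrid death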). Particulars: complex I mutant cybrid cells, 72 h, stronger effect = higher value.
[21] abbreviates: measured here: epithelial PC-3E GFP cell survival.
Setting [22] is: measured here: mesenchymal TEM4-18 mCherry cell survival.
Where [23] appears, read: measured here: relative caspase fold change +Dox/-Dox.
Setting [24] is: measured here: total cells with miR-34 induction, stronger effect = lower value.
Where [25] appears, read: measured here: total cells without miR-34 induction.
[26] abbreviates: MELAS cybrid survival, CellTiter-Glo 48 h, stronger effect = higher value.
[27] abbreviates: Rieske KO mouse fibroblast survival, CellTiter-Glo 72 h.

Structures are written as SMILES. Values joined by “and” are separate entries in the source; they are usually repeats but may differ in a detail not shown here. Equal values may be shown once. A structure can be active in one record and inactive in another. Active and inactive are the calls of the source.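 Rule for the calls, unless noted: active = compounds whose cell count with miR-34 switched on is under 0.7 times the count with it off; inactive = the rest.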

Chain of 6-phosphogluconate dehydrogenase, decarboxylating (Homo sapiens) (P52209 whole entry, looked up): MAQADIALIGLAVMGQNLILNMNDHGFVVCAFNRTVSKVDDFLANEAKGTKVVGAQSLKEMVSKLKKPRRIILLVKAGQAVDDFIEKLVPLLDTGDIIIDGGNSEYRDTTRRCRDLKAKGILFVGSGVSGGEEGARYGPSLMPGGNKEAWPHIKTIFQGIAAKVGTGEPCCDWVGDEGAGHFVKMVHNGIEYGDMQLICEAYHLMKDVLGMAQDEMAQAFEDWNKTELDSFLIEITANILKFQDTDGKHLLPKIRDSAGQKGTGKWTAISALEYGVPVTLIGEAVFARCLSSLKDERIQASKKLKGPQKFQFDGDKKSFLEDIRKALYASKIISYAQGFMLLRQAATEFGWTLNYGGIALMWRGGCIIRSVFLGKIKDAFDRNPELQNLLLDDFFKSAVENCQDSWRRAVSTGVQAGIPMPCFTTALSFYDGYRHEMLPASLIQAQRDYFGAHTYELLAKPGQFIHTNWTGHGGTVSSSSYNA
Chain of NAD(+) hydrolase SARM1 (Homo sapiens) (Q6SZW1 whole entry, looked up, the tested form may be a part): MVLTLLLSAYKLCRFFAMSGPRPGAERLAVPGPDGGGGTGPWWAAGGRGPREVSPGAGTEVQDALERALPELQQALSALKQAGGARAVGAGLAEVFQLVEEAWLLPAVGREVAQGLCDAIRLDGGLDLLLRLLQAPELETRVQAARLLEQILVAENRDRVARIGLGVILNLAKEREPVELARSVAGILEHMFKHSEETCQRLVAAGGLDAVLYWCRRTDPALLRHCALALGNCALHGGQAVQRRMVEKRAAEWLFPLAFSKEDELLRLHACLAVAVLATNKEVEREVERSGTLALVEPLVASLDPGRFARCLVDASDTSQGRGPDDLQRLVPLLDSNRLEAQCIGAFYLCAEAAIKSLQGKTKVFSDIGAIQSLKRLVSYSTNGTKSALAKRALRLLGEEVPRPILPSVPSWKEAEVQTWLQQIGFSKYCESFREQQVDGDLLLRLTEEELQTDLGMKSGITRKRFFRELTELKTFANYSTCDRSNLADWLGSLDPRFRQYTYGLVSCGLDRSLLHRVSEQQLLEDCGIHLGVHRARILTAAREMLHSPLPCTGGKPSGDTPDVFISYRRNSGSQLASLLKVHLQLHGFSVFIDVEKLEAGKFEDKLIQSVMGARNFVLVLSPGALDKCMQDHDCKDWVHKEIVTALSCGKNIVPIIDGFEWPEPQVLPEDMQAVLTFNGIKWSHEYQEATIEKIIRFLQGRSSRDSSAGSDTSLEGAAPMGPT
Chain of Mitogen-activated protein kinase 7 (Homo sapiens) (Q13164 whole entry, looked up, the tested form may be a part): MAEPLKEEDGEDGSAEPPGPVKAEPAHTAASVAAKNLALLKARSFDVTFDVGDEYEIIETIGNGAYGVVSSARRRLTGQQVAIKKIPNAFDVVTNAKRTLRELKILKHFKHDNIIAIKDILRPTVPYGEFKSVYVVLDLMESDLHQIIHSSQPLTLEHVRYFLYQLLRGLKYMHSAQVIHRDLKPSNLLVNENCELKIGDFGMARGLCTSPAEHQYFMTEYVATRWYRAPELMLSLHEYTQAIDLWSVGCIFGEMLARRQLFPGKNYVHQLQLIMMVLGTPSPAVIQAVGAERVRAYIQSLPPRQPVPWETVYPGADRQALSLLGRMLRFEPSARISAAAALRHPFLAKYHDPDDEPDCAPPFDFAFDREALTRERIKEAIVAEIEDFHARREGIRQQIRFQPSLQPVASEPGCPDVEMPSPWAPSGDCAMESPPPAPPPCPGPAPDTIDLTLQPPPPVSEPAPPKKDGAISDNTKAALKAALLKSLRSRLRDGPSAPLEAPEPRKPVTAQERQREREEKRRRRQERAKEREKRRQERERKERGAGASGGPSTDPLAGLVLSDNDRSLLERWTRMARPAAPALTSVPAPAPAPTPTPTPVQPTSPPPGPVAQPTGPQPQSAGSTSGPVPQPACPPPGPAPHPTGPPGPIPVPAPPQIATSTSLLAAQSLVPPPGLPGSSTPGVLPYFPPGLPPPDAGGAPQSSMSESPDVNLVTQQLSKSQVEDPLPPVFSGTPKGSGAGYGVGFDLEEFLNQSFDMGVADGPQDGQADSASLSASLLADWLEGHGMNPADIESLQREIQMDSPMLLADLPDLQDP

One may read the viability as a read-out of living cells in per cent, often relative to untreated cells. A word on the inhibition: it is the drop in the measured response relative to a control, in per cent. `c1ccc2nc(N3CCNCC3)ccc2c1`: the score in [1] is 1.22. The cytochrome c release ratio in assay [2] is 0.9. Further, the inhibition of aggregation in assay [3] came out at 63.9%. The parasite load remaining in assay [4] is 73.5% (inactive) and 55.7% (inactive) and 53.7% (inactive). Moreover, the viability in [4] was 107% and 72.2% and 102%. The nuclear beta-catenin stimulation is 0.1% (inactive) in [5] (at 10 µM) and -1.9% in assay [5] (stimulation, at 2 µM). The insulin secretion stimulation in assay [6] was 4% (inactive). For the same compound, in [7], the viability decrease was 41.7% (inactive). Moreover, in assay [8], the tube area decrease is -4.1% (inactive). Moreover, in assay [9], the GLP1 secretion stimulation is 3.6% (inactive). In addition, the inhibition of viability in assay [10] was 56.9% (active). Moreover, the viability decrease (inhibition) in assay [11] is 54.9% (active); in assay [12] it was 25% (inactive). Further, in assay [13], the inhibition was 9.28% (inactive). For the same compound, the red/green cell ratio (normalised) in assay [14] was 1.18 (inactive). In addition, the normalised cell number in assay [14] (setting [21]) came to 1.13; in [14] (setting [22]), 1.34. The activity remaining in assay [15] is 124% (inactive). For the same compound, the fold change in assay [16] (stronger effect = lower value) was 0.855 (inactive) and 0.953 (inactive) and 0.849 (inactive); in [16] (setting [23]), 1.3 and 0.736 and 5.89. The cell count in assay [16] (setting [24]) is 9120 and 9090 and 11300; in assay [16] (setting [25]) it was 10700 and 9530 and 13400. For the same compound, the z-score is 0.387 (inactive) in [17] (setting [26]), 0.0895 in assay [17] (setting [27]) and -0.47 (inactive) in assay [20]. The remaining NAD in assay [18] was 10 nM (inactive). In addition, the luciferase signal in [19] was 28 AU (inactive).
Consider `CCC1(c2ccccc2)C(=O)N(COC)C(=O)N(COC)C1=O`, for which the nuclear beta-catenin stimulation was 0.6% (inactive) in [5] (at 10 µM) and 0.4% in [5] (stimulation, at 2 µM). The insulin secretion stimulation in assay [6] is 0.35% (inactive). Also, the viability decrease in [7] is 83.5% (active). In addition, the tube area decrease in assay [8] is 4% (inactive). In addition, the GLP1 secretion stimulation in assay [9] is 1.4% (inactive). The inhibition of viability in [10] is 96.3% (active). Further, the viability decrease (inhibition) in [11] is 89.5% (active); in assay [12], 62.9% (active).
Take `O=c1ccc2cc(O[C@@H]3O[C@H](CO)[C@H](O)[C@H](O)[C@H]3O)c(O)cc2o1`: the nuclear beta-catenin stimulation in [5] (at 10 µM) was -0.9% (inactive); in assay [5] (stimulation, at 2 µM), -0.5%. Moreover, the insulin secretion stimulation in assay [6] is 5% (inactive). Also, in assay [7], the viability decrease was -6.5% (inactive). Also, the tube area decrease in assay [8] was -14.5% (inactive). In addition, the GLP1 secretion stimulation in [9] is -2.1% (inactive). Besides, the inhibition of viability in [10] is 8.5% (inactive). In addition, the viability decrease (inhibition) in assay [11] is 13.9% (inactive); in assay [12], -0.6% (inactive).
As to `O=C(O)c1nn(Cc2ccc(Cl)cc2Cl)c2ccccc12`, the nuclear beta-catenin stimulation in [5] (at 10 µM) is 1.4% (inactive); in assay [5] (stimulation, at 2 µM), 4.8%. Also, the insulin secretion stimulation in assay [6] was 4.2% (inactive). The viability decrease in [7] was 31.1% (inactive). In addition, the tube area decrease in assay [8] is -29.5% (inactive). The GLP1 secretion stimulation in assay [9] is 4.9% (inactive). In assay [10], the inhibition of viability is 19.6% (inactive). The viability decrease (inhibition) in assay [11] was 24.5% (inactive); in assay [12] it was 3.6% (inactive). Also, in assay [13], the inhibition is 4.63% (inactive). For the same compound, the red/green cell ratio (normalised) in assay [14] was 0.98 (inactive). Moreover, the normalised cell number in assay [14] (setting [21]) was 0.85; in assay [14] (setting [22]) it was 0.83. For the same compound, the fold change was 1.1 (inactive) and 0.951 (inactive) and 0.966 (inactive) in [16] (stronger effect = lower value); 0.953 and 0.659 and 0.627 in assay [16] (setting [23]). The cell count in assay [16] (setting [24]) is 10200 and 7460 and 7860; in assay [16] (setting [25]), 9270 and 7840 and 8130. The z-score in [17] (setting [26]) is -0.0995 (inactive); in assay [17] (setting [27]), -0.0829; in assay [20] it was 2.35 (active) and 0.985 (inactive). The remaining NAD in assay [18] is 10 nM (inactive).
In assay [1], `CN(C)[C@@H]1C(=O)C(C(N)=O)=C(O)[C@@]2(O)C(=O)C3=C(O)c4c(O)cccc4[C@@](C)(O)[C@H]3[C@H](O)[C@@H]12` displayed a score of 0.9. For the same compound, the cytochrome c release ratio in assay [2] stood at 0.99. The same compound came in with an inhibition of aggregation in [3] of 39.4%. Also, the nuclear beta-catenin stimulation in assay [5] (at 10 µM) was -2.3% (inactive); in [5] (stimulation, at 2 µM), 0.1%. Further, the insulin secretion stimulation in [6] was 1.4% (inactive). Moreover, in [7], the viability decrease is 38.4% (inactive). In addition, in assay [8], the tube area decrease is 11.7% (inactive). In assay [9], the GLP1 secretion stimulation is -2.9% (inactive). Besides, in assay [10], the inhibition of viability was 31.6% (inactive). The viability decrease (inhibition) is 62.8% (active) in assay [11] and 14.3% (inactive) in assay [12]. In addition, the inhibition in [13] was -7.39% (inactive). Also, the red/green cell ratio (normalised) in [14] is 0.97 (inactive). For the same compound, the figures for the normalised cell number in assay [14] (setting [21]) and in assay [14] (setting [22]) were 1.02 and 0.99, respectively. Besides, in assay [15], the activity remaining was 109% (inactive). The fold change was 0.977 (inactive) and 0.919 (inactive) and 0.901 (inactive) in [16] (stronger effect = lower value); 0.839 and 0.936 and 1.89 in assay [16] (setting [23]). Moreover, the cell count is 8720 and 8430 and 10800 in assay [16] (setting [24]); 8930 and 9170 and 12000 in assay [16] (setting [25]). Besides, the z-score in assay [17] (setting [26]) is -3.76 (inactive); in assay [17] (setting [27]), -2.32; in assay [20] it was -1.4 (inactive). The remaining NAD in assay [18] was 10 nM (inactive). Further, the luciferase signal in assay [19] was 92 AU (inactive).
